M1 antag: human M1 muscarinic receptor antagonists, primary screen, CHO-K1 cells, Fluo-8 calcium fluorescence, 1536-well; Muscarinic acetylcholine receptor M1 (Homo sapiens), P11229; CHO-K1 hM1, ACh EC80 antagonist; inhibition, % at 3 µM; hit rate 1.3% among 360,000; AID 588852, 2011;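 active = percent inhibition above its own plate's cutoff, namely the mean of that plate's compound wells plus 3 SD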;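 note: peak over basal fluorescence ratio during 140 s after agonist addition; 0% = ACh EC80 plus DMSO and 100% = DMSO alone without agonist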
SKN-1 block: suppressors of acrylamide-induced Pgst-4::GFP reporter in worms, primary screen, SKN-1 inhibitor project, whole organism, uHTS, GFP/RFP fluorescence ratio, strain VP596. C. elegans VP596 Pgst-4::GFP/RFP ratio, 24 h. inhibition, % at 21.8 µM. hit rate 0.49% among 360,000;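 active = interference check ratio from 0.5 to 1.5 plus GFP to RFP signal ratio inhibition reaching or exceeding a fixed threshold, cut at about 30% in these data, passing the limit was not always enough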
Myeloid diff MLP: induction of myeloid progenitor differentiation, primary screen, cell-based, flow cytometry, MLPCN library; AID 624256, 2012; calls only at 10 µM; ER-HoxA9 myeloid progenitors, lysozyme-GFP differentiation; hit rate 1% among 360,000;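 active = normalized GFP-positive differentiation at or above the plate's own cutoff, the solvent-only control mean plus 3 SD; inconclusive = no clear call, values can overlap the other calls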;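 note: cells exposed to compound for four days before flow analysis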
ATG4B inh: ATG4B protease inhibitors, primary screen, biochemical, fluorescence, uHTS. ATG4B cleavage of LC3-PLA2, NBD-HPC fluorescence, 1 h. inhibition, % at 8.33 µM. AID 504462, 2011. Cysteine protease ATG4B (Homo sapiens), Q9Y4P1. hit rate 0.51% among 340,000; in the data active = inhibition above about 40%
Target sequence (Q9Y4P1 whole entry, looked up): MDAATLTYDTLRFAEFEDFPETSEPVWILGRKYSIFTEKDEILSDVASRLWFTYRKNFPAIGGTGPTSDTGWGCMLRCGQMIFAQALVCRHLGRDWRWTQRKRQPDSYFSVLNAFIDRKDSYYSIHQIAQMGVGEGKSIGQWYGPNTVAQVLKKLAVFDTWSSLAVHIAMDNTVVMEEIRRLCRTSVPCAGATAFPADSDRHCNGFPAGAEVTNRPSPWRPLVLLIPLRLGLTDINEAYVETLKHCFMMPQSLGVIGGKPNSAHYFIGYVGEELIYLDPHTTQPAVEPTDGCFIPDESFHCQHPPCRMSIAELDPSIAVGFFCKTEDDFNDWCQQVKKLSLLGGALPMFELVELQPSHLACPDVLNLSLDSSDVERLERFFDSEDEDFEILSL
CHRM1 agonist: human M1 muscarinic receptor agonists, primary screen, Fluo-8 calcium fluorescence, CHO-K1 cells, HTS | CHO-K1 hM1, agonist mode; 0% DMSO, 100% acetylcholine EC100 | activation, % at 3 µM | hit rate 0.33% among 360,000 | AID 588814, 2011;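 active = activation above the run's mean compound activation plus 3 SD, cut at about 16% in these data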;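 note: peak over basal fluorescence ratio within a 140 s kinetic read after compound addition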
M1 PAM: human M1 muscarinic receptor positive allosteric modulators, primary screen, CHO-K1 cells, Fluo-8 calcium fluorescence, 1536-well; Muscarinic acetylcholine receptor M1 (Homo sapiens), P11229; CHO-K1 hM1, ACh EC20; 0% = ACh EC20, 100% = maximal ACh; activation, % at 3 µM; hit rate 0.088% among 360,000; in the data active = activation above about 19%, passing the limit was not always enough
* = called active by the depositor; i = inactive; ? = inconclusive; . = not tested or not shown; + = active, no number. A selection: hits, their analogues and other compounds. The true share with any hit is near 3.5%.

SMILES	M1 antag	SKN-1 block	Myeloid diff MLP	ATG4B inh	CHRM1 agonist	M1 PAM
O=C(NC(=S)NNC(=O)[C@H]1C[C@@H]1c1ccccc1)c1ccc(F)cc1	4	-11	i	-5	0	-3
COCCc1nc2ccc(C(=O)N(C)Cc3cccc(-n4cccn4)c3)cc2o1	6	15	i	-5	2	0
CCc1ccc(N(C(=O)c2snc(C(N)=O)c2N)C(C(=O)NCCC(C)C)c2c[nH]c3ccccc23)cc1 (stereo not given)	-6	7	i	-1	-1	3
S=c1[nH]cc2cnccn12	-8	2	i	.	-3	2
O=c1oc(/C=C/c2ccc([N+](=O)[O-])s2)nc2ccccc12	-6	3	+	-4	1	7
CC(C)(C)OC(=O)N1CCCC(C(=O)Nc2cccc(C(=O)NCCCCc3ccccc3)c2)C1 (stereo not given)	27*	-3	i	-8	3	-20
COc1ccc([C@@H]2[C@@H]3C(=O)N(C(C)(C)C)C(=O)[C@@H]3[C@]3(C)C(=O)N(c4ccc(C)cc4)C(=O)N23)cc1	-5	11	i	-11	-4	4
CCN(CC)S(=O)(=O)c1ccc(C(=O)NCc2ccc3c(c2)cc(C)n3C)cc1	57*	43	i	-7	-11	-31
Cc1cccc(OCC(=O)NCC(=O)N/N=C/c2cc(Br)cc(Br)c2O)c1	-17	14	i	-4	-1	9
Cc1c(C)n(C)c2ccc(C(=O)NCCN3CCOCC3)cc12	-18	50*	i	-1	-2	12
Cc1cc([N+](=O)[O-])cc2c1NC(=O)C2(O)N1CCOCC1 (stereo not given)	1	17	i	-5	-5	3
COc1ccc(N=Nc2nc3ccc(Br)cc3n2C)cc1	8	-63	i	-5	17*	-3
CC(C)(C)N(CC#CCC1(O)c2ccccc2-c2ccccc21)CCO	5	12	i	6	-14	-20
CSc1nsc(/C=C/Nc2cccc(Cl)c2)c1C#N	-1	4	+	-2	-1	2
CC(CS(=O)(=O)c1ccccc1[N+](=O)[O-])N1CCOCC1 (stereo not given)	-7	4	i	-8	-7	8
CCCc1nc(SCC(=O)O)c2sc(=S)n(-c3ccccc3)c2n1	11	-4	i	2	-4	-2
O=C(c1cccc(Cl)c1)C1CCCN(Cc2ccc(N3CCNC3=O)cc2)C1 (stereo not given)	46*	-7	i	15	-6	-21
O=C1NC(=S)S/C1=C\c1ccc(SCc2ccco2)o1	3	22	i	67*	-3	5
CCOC(=O)c1[nH]c2ccc(OC)cc2c1NC(=O)CN1CCC2(CC1)OCCO2	-3	-14	i	-3	-1	5
CCN(CC)C(=O)[C@H]1CC(CC(=O)NC(C)(C)C)C(=O)N2CCc3c([nH]c4ccc(OC)cc34)[C@]12C (stereo not given in full)	-5	-4	i	1	0	9
COc1ccccc1N1CCN(C(=O)C(C)NC(=O)c2ccco2)CC1 (stereo not given)	-7	1	i	-4	-2	7
CCCC1=NN2C(=N)/C(=C\c3cc(C)n(Cc4ccccc4)c3C)C(=O)N=C2S1	78*	3	i	-4	59*	-27
COc1ccc(-c2cc(C(=O)N(C)Cc3cccc(OC)c3OC)c3ccccc3n2)cc1OC	13	20	i	-4	-3	-8
CCn1c(C)c(C(C)=O)c(N2CCCC2)nc1=S	40*	11	i	-1	-4	-18
Cc1[nH]c2ccccc2c1C(C[N+](=O)[O-])c1cccc(O)c1 (stereo not given)	37*	-1	i	-8	-1	-13
SMILES	M1 antag	SKN-1 block	Myeloid diff MLP	ATG4B inh	CHRM1 agonist	M1 PAM
Cc1onc(-c2ccccc2)c1C(=O)NNC(=S)NC(=O)c1ccc2c(c1)OCO2	19	17	i	-10	52*	-14
CCCCN1CCNC[C@@H]1Cc1ccccc1	-4	5	i	-16	-5	6
CC(=NNC(=O)c1ccc(NS(=O)(=O)c2cccs2)cc1)c1ccc(OCC(N)=O)cc1	-8	-16	i	19	-4	9
CCC(C(=O)Nc1cccc(S(=O)(=O)N(C)c2ccccc2)c1)c1ccccc1 (stereo not given)	5	40*	i	-4	-3	-6
CCCCOCCCNC(=O)C[C@@H]1C[C@@]2(C(=O)OCC)CCCC=C2N(Cc2ccc(Cl)cc2Cl)C1=O	.	-3	i	.	.	.
Cc1ncc([N+](=O)[O-])n1CC(O)CCl (stereo not given)	-22	13	i	0	17*	0
Cc1cccc(NC(=O)c2nc[nH]c2C(=O)N2CCN(c3ccccc3)CC2)c1	8	4	i	-6	-6	-3
Cc1cc2ccccc2n1CCNC(=O)c1ccc(S(=O)(=O)N2CCOCC2)cc1	11	47*	i	-22	-10	-9
CCOc1ccccc1CNc1ccc(O)cc1	-3	42*	i	3	-4	3
O=S(=O)(NC1CCN(Cc2ccccc2)CC1)c1ccc(Cl)cc1	52*	-10	i	1	-7	-24
COc1ccc(C(=O)NNC(=O)c2cccc(S(=O)(=O)N3CCOCC3)c2)cc1	-15	21	i	-1	1	10
Cn1c(=O)c2[nH]c(COc3ccc(C(C)(C)C)cc3)nc2n(C)c1=O	39*	15	i	-3	4	-14
c1ccc2c(c1)ccc1ccccc12	-8	8	i	-10	-2	2
Cc1onc(-c2ccccc2)c1C(=O)NC(=S)NNC(=O)c1ccco1	-7	4	i	-14	17*	3
Cc1noc(C(C)C)c1C(=O)Nc1ccc(-c2nnc3n2CCCCC3)cc1	33*	-2	i	-18	-9	-16
C#CCSc1ncc(-c2ccccc2)cn1	10	90*	i	0	-16	-28
CCOc1ccccc1-c1c2cc(O)c(=O)cc-2oc2cc(O)c(O)cc12	1	52	i	i	17*	-4
CCCCC(=O)NNC(=S)NCc1ccccc1	39*	18	i	4	-3	3
COc1cccc(C(=O)NCc2ccc3c(c2)cc(C)n3C)c1	4	50	i	-7	-6	-4
CCOC(=O)C1=NNC(C(=O)OCC)C1C(=O)OCC (stereo not given)	-3	-17	i	-2	-4	0

Screening results from PubChem.
